{"source": "the supplement of paper PMC11732987", "about": "“Enantioselective OTUD7B fragment discovery through chemoproteomics screening and high-throughput optimisation” (Communications Chemistry, 2025)", "test_in_all_cases": "log2 ratio of Biotin-Ahx-Ub-VS probe labelling (fragment/DMSO); higher = less target engagement (more negative = stronger competition), active = hit call of the paper (q ≤ 0.05, log2 ratio ≤ -1)", "conditions_in_all_cases": "compound concentration: 200 uM; treatment time: 3 h", "key": {"ALG13": {"molecular_target": "T1, ALG13 (UniProt Q9NP73)", "T1 sequence (whole entry)": "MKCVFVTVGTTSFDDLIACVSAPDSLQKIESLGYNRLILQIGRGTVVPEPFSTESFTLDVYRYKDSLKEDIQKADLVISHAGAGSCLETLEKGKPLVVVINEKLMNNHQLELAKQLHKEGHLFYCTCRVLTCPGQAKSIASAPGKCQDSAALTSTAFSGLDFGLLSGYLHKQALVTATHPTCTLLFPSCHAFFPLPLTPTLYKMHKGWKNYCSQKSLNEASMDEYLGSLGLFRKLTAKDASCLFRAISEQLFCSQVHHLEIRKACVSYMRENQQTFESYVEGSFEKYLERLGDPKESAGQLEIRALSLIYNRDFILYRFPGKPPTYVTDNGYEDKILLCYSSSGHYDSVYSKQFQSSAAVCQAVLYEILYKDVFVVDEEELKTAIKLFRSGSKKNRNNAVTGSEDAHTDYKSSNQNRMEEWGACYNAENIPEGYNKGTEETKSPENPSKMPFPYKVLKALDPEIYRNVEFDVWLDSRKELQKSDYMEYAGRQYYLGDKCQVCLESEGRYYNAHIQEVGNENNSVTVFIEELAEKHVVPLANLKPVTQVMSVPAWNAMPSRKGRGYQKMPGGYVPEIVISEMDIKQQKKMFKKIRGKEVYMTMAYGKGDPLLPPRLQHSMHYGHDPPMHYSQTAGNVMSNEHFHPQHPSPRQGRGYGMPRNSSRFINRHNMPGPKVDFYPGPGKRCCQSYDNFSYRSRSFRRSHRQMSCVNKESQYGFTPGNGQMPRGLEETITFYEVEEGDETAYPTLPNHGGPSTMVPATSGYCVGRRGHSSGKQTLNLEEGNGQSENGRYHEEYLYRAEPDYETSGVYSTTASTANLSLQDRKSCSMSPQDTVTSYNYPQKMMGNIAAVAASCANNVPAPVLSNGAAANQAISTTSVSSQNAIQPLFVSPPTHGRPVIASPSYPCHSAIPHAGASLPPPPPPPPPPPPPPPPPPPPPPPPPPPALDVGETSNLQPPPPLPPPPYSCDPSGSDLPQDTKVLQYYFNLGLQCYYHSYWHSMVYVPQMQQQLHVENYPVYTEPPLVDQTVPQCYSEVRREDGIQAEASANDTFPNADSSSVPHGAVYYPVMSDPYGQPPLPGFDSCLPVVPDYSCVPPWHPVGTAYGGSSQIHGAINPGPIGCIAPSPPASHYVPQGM", "how_it_was_run": "(§1)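 Fragment (200 µM) or vehicle was incubated for 3 h with triplicate HEK293T lysate samples of 495 µg, which were then treated with Biotin-Ahx-Ub-VS at 0.5 µM final for 1 h. Labelled DUBs were enriched on NeutrAvidin, digested with LysC and trypsin, and analysed by diaPASEF LC-MS/MS. Values are average log2 fragment/vehicle ratios from an unpaired t-test on global-median-normalised Spectronaut label-free quantities, using proteins with ≥2 unique peptides.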"}, "ATXN3": {"molecular_target": "ATXN3 (UniProt P54252)", "sequence (P54252 whole entry)": "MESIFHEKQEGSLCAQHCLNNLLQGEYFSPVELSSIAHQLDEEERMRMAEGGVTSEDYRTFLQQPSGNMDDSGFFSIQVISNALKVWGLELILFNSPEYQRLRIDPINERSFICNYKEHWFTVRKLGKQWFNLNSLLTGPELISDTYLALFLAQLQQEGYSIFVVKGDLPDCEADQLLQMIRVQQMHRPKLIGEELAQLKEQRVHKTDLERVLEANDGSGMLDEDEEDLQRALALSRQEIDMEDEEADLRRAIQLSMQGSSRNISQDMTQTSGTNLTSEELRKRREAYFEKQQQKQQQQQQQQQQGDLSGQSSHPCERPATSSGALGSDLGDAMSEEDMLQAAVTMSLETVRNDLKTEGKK", "how_it_was_run": "as §1"}, "BAP1": {"molecular_target": "T2, BAP1 (UniProt Q92560)", "T2 sequence (whole entry)": "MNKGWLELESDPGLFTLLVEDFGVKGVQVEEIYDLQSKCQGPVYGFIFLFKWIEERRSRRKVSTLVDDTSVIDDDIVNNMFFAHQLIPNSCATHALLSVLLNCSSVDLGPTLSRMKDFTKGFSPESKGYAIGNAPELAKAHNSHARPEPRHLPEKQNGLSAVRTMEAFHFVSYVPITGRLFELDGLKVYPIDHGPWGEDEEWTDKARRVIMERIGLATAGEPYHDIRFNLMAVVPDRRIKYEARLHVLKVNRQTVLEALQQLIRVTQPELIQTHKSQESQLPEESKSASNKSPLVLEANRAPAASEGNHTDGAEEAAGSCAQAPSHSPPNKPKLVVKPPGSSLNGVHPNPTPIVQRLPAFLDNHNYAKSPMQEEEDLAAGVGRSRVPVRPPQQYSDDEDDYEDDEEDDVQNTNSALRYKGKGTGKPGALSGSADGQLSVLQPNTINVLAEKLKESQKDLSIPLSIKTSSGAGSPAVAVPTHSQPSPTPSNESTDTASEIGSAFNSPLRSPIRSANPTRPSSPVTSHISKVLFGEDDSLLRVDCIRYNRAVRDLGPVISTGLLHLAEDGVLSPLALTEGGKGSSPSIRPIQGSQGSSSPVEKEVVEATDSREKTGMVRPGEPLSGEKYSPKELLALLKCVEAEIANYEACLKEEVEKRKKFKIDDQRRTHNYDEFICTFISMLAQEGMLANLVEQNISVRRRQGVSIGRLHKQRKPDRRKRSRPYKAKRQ", "how_it_was_run": "as §1"}, "EIF3F": {"molecular_target": "EIF3F (UniProt O00303)", "sequence (O00303 whole entry)": "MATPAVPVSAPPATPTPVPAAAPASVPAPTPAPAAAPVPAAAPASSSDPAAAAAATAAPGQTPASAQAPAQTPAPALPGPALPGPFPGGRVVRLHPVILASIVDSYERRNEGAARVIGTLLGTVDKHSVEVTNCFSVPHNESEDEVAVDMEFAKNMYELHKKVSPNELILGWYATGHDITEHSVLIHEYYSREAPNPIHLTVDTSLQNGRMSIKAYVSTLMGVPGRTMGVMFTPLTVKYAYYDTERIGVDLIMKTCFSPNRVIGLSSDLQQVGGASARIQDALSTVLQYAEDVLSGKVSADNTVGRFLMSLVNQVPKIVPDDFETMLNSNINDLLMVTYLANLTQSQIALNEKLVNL", "how_it_was_run": "as §1"}, "EIF3H": {"molecular_target": "EIF3H (UniProt O15372)", "sequence (O15372 whole entry)": "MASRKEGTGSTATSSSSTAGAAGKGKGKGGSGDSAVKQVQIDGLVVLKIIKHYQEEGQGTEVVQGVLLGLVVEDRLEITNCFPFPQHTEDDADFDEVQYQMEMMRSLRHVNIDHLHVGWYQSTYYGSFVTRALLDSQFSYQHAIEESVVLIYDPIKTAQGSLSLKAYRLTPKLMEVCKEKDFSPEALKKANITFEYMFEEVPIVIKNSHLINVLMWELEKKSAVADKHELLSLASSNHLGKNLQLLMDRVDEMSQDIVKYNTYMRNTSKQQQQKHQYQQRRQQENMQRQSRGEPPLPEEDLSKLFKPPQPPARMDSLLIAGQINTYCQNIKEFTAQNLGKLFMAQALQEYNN", "how_it_was_run": "as §1"}, "FAM105A": {"molecular_target": "T3, FAM105A (UniProt Q9NUU6)", "T3 sequence (whole entry)": "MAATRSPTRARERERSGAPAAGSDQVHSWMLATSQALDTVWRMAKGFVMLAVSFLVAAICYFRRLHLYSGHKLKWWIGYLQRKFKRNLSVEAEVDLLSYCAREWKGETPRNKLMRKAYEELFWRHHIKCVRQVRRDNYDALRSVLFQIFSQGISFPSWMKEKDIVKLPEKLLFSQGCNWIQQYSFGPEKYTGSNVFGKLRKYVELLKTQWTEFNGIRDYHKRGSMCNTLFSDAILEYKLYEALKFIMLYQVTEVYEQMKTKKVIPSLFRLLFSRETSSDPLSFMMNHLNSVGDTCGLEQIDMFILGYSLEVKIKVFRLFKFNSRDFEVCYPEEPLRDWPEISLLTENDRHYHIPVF", "how_it_was_run": "as §1"}, "OTUB1": {"molecular_target": "OTUB1 (UniProt Q96FW1)", "sequence (Q96FW1 whole entry)": "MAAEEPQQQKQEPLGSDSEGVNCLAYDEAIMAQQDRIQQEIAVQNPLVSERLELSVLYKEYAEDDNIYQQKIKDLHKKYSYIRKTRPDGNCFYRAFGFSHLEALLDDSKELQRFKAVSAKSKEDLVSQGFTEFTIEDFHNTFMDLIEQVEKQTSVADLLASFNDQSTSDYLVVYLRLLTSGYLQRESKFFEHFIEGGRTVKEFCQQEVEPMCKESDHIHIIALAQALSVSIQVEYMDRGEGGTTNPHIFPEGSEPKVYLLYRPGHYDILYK", "how_it_was_run": "as §1"}, "OTUD4": {"molecular_target": "T4, OTUD4 (UniProt Q01804)", "T4 sequence (whole entry)": "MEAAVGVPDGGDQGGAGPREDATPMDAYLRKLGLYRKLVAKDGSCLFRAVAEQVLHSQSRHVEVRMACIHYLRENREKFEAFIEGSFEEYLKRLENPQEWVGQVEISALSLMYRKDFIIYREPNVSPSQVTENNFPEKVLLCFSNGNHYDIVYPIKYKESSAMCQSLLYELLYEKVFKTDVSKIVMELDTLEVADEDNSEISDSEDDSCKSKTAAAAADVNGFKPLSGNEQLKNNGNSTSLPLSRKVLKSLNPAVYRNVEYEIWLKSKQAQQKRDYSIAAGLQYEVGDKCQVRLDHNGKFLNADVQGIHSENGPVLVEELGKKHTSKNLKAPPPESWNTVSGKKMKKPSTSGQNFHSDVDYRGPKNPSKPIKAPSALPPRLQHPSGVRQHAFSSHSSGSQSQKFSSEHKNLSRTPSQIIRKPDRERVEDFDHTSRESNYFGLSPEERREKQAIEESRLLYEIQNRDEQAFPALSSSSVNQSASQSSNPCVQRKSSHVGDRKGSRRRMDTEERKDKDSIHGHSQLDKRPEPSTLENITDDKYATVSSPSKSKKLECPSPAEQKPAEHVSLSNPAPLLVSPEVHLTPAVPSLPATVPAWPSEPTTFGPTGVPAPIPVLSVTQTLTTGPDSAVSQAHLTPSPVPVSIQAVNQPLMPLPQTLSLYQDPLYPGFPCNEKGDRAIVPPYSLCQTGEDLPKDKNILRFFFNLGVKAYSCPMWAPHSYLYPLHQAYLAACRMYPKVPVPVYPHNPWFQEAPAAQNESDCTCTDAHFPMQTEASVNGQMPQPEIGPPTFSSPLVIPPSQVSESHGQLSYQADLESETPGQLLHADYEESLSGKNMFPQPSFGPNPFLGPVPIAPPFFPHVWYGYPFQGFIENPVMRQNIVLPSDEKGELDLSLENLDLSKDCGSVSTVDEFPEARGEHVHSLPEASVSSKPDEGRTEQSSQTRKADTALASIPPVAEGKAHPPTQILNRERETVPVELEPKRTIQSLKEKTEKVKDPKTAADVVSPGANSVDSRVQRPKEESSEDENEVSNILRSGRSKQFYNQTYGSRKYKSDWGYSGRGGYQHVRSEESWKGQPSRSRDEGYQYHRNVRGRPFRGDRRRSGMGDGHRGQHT", "how_it_was_run": "as §1"}, "OTUD5": {"molecular_target": "T5, OTUD5 (UniProt Q96G74)", "T5 sequence (whole entry)": "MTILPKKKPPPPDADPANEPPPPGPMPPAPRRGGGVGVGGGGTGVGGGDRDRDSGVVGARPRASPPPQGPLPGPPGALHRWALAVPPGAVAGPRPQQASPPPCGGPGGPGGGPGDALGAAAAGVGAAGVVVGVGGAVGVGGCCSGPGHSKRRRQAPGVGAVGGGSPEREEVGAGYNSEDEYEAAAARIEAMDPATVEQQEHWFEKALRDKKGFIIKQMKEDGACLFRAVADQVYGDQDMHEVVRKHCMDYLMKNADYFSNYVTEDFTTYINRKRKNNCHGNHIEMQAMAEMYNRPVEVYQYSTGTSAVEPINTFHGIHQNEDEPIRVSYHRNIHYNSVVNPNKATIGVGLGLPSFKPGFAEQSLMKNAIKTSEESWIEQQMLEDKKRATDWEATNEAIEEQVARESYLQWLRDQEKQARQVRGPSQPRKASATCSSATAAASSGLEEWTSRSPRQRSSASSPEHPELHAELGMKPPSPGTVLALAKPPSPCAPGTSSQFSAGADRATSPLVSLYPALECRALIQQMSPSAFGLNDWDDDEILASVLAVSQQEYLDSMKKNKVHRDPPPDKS", "how_it_was_run": "as §1"}}, "note": "A number with no mark means an inactive call."}
{"smiles": "Cl.Cn1nccc1C(NC(=O)CCl)c1ccccc1", "note": "(centres undefined)", "values": [{"measurement": "log2 ratio of Biotin-Ahx-Ub-VS probe labelling", "setting": "ALG13", "result": -0.0316}, {"measurement": "log2 ratio of Biotin-Ahx-Ub-VS probe labelling", "setting": "ATXN3", "result": -0.49}, {"measurement": "log2 ratio of Biotin-Ahx-Ub-VS probe labelling", "setting": "BAP1", "result": "-4.27 (active)"}, {"measurement": "log2 ratio of Biotin-Ahx-Ub-VS probe labelling", "setting": "EIF3F", "result": -0.145}, {"measurement": "log2 ratio of Biotin-Ahx-Ub-VS probe labelling", "setting": "EIF3H", "result": 0.106}, {"measurement": "log2 ratio of Biotin-Ahx-Ub-VS probe labelling", "setting": "FAM105A", "result": 0.0639}, {"measurement": "log2 ratio of Biotin-Ahx-Ub-VS probe labelling", "setting": "OTUB1", "result": -0.173}, {"measurement": "log2 ratio of Biotin-Ahx-Ub-VS probe labelling", "setting": "OTUD4", "result": -0.894}, {"measurement": "log2 ratio of Biotin-Ahx-Ub-VS probe labelling", "setting": "OTUD5", "result": -0.379}]}
